# Publication PMC7862700, “An all-to-all approach to the identification of sequence-specific readers for epigenetic DNA modifications on cytosine”
# Tests used:
# Experiment in all cases: DAPPL (digital affinity profiling via proximity ligation, sequencing); 10 mM Tris-HCl pH 7.5, 50 mM NaCl, 1 mM DTT, 4% glycerol, room temperature, 30 min; GST-TFs on glutathione beads, 16-mer random dsDNA library, 0.1% formaldehyde crosslink after washing; high values mean tight binding
# Conditions in all cases: protein: recombinant; tags: N-terminal GST; dsDNA, one strand shown
# [1] = target: ETV1 (Homo sapiens, UniProt P50549 1-477)
# Procedure, shortened: (§1)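 Binding signal is defined as a hexamer's read frequency for one factor over its frequency for the tag-only sample. To obtain reads, GST-fused human transcription factors were expressed in yeast, captured on glutathione beads, barcoded with DNA and pooled with that sample. Pools met 200 nmole of a 16-mer random double-stranded DNA library in Tris/NaCl/DTT/glycerol buffer for 30 min at room temperature before washing, 0.1% formaldehyde crosslinking, proximity ligation (BsaI/T4 ligase, 1 h, 37 °C), PCR and Illumina NextSeq500 sequencing.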
# [2] = target: T1, ERF (Homo sapiens, UniProt P50548 1-548)
# T1 sequence: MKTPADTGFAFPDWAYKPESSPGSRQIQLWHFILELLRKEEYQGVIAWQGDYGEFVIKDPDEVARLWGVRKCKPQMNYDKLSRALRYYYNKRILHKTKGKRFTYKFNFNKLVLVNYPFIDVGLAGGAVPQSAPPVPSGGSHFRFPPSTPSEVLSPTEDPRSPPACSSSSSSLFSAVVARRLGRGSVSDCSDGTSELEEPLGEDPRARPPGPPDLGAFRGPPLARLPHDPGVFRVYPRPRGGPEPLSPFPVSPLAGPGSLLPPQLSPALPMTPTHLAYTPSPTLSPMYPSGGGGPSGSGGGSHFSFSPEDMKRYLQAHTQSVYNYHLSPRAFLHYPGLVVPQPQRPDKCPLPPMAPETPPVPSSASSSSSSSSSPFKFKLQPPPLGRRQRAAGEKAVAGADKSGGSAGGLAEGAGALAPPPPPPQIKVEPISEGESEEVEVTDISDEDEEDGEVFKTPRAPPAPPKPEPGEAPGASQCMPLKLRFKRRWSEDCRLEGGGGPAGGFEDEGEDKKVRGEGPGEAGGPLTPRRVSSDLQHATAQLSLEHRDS
# Procedure, shortened: as §1
# [3] = target: T2, ETV3L (Homo sapiens, UniProt Q6ZN32 1-361)
# T2 sequence: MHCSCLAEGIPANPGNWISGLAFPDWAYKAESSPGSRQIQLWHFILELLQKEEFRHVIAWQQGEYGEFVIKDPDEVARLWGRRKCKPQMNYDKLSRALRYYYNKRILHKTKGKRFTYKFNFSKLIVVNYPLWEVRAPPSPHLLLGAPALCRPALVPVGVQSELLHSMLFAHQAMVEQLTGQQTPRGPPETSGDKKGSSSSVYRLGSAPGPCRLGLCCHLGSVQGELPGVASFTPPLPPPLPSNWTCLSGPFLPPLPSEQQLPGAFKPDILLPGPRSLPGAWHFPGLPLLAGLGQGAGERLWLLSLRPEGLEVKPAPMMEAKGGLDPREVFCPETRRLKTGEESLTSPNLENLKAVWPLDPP
# Procedure, shortened: as §1
# [4] = target: T3, ETS2 (Homo sapiens, UniProt P15036 1-469)
# T3 sequence: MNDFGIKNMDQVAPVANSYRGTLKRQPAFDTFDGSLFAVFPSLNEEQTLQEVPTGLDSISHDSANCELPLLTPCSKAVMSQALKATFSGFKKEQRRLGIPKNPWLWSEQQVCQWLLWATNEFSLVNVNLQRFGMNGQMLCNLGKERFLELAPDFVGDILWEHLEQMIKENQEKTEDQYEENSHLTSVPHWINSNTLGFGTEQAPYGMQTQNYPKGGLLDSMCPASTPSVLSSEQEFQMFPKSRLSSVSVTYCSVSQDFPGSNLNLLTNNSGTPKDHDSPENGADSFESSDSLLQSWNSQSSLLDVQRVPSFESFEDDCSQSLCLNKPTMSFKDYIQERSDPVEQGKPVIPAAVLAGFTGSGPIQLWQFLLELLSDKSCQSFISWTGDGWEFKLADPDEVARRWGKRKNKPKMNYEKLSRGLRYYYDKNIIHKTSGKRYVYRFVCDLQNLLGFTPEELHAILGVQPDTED
# Procedure, shortened: as §1
# [5] = target: T4, SPDEF (Homo sapiens, UniProt O95238 1-335)
# T4 sequence: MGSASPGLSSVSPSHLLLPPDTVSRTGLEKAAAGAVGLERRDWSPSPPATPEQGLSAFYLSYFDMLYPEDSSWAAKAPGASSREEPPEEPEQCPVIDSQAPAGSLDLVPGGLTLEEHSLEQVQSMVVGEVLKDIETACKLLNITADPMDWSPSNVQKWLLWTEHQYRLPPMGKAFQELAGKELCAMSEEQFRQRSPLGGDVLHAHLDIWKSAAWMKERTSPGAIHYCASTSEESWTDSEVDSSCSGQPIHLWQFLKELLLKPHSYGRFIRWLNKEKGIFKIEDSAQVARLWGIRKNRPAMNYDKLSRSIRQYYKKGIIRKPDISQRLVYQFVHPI
# Procedure, shortened: as §1
# [6] = target: T5, ETV7 (Homo sapiens, UniProt Q9Y603 1-341)
# T5 sequence: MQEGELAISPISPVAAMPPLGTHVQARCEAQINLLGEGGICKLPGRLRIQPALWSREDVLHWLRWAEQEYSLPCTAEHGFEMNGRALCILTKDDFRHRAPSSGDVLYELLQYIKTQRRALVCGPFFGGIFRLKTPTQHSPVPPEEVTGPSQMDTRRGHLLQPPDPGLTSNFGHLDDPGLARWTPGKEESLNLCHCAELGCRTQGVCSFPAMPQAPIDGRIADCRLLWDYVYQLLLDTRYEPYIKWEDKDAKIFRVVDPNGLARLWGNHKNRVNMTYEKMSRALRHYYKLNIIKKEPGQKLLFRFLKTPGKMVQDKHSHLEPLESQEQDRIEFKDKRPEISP
# Procedure, shortened: as §1
# [7] = target: T6, ELF5 (Homo sapiens, UniProt Q9UKW6-2 1-255)
# T6 sequence: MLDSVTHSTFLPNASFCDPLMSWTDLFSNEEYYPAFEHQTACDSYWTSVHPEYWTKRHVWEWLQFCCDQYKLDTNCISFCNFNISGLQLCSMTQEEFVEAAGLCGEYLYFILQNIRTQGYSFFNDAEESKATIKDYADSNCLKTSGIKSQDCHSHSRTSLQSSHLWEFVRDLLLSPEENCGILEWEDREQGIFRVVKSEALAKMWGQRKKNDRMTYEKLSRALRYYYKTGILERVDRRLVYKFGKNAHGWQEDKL
# Procedure, shortened: as §1
# [8] = target: T7, ETV3 (Homo sapiens, UniProt P41162-2 1-143)
# T7 sequence: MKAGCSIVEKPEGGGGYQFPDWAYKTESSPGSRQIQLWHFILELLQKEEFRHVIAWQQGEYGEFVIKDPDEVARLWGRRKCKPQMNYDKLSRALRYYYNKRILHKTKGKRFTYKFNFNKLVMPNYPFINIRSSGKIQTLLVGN
# Procedure, shortened: as §1
# [9] = target: ETV6 (Homo sapiens, UniProt P41212 1-452)
# Procedure, shortened: as §1
# Chain of ETV6 (P41212 whole entry): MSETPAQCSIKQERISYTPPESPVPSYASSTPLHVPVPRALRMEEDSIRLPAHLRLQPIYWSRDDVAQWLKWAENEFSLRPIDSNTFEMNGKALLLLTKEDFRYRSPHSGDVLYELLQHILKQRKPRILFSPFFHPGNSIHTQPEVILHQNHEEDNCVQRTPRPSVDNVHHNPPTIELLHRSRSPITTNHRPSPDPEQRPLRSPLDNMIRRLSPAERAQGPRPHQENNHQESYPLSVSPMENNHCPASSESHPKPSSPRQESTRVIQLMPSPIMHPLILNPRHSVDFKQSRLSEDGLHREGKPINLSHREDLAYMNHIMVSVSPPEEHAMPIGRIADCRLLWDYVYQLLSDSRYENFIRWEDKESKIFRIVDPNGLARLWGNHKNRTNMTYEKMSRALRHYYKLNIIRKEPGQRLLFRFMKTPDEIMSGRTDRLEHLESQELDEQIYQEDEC
# Chain of ETV1 (P50549 whole entry, the tested form may be a part): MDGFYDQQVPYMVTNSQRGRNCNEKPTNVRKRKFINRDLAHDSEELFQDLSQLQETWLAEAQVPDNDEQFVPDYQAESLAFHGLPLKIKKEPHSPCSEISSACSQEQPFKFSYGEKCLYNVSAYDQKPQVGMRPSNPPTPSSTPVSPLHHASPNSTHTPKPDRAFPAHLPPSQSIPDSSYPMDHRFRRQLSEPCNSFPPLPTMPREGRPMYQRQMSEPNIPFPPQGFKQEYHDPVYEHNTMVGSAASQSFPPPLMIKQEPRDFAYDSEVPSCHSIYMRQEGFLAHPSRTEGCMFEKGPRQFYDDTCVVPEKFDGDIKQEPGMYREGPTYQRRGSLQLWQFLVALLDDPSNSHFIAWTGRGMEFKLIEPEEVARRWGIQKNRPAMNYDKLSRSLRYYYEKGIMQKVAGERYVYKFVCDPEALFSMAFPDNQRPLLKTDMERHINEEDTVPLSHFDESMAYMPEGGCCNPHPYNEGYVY
sequence,measurement,setting,value
GCTAGC,binding signal,[1],"1.24 fold enrichment (6-mer frequency, TF over GST control)"
same,binding signal,[2],"1.2 fold enrichment (6-mer frequency, TF over GST control)"
same,binding signal,[3],"1.35 fold enrichment (6-mer frequency, TF over GST control)"
same,binding signal,[4],"1.2 fold enrichment (6-mer frequency, TF over GST control)"
same,binding signal,[5],"1.13 fold enrichment (6-mer frequency, TF over GST control)"
same,binding signal,[6],"1.24 fold enrichment (6-mer frequency, TF over GST control)"
same,binding signal,[7],"1.15 fold enrichment (6-mer frequency, TF over GST control)"
same,binding signal,[8],"1.16 fold enrichment (6-mer frequency, TF over GST control)"
same,binding signal,[9],"1.09 fold enrichment (6-mer frequency, TF over GST control)"
